The target of assay [1] is Rho-associated protein kinase 1 (Homo sapiens) (UniProt Q13464). The conditions noted are these: at 1 µM.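 Further: reported values are mean percent inhibition of ROCK1.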
Assay [2] deals with Rho-associated protein kinase 2 (Homo sapiens) (UniProt O75116). The conditions noted are these: at 0.1 µM.
The target is the same in assay [3]. As to conditions: at 1 µM.
Assay [4] addresses Ribosomal protein S6 kinase alpha-1 (Homo sapiens) (UniProt Q15418). The conditions noted are these: at 0.1 µM.
For assay [5] the target is unchanged. As to conditions: at 1 µM.
For assay [6], the target named is Ribosomal protein S6 kinase alpha-3 (Homo sapiens) (UniProt P51812). As to conditions: at 0.1 µM.
For assay [7] the target is unchanged. The conditions noted are these: at 1 µM.
The target of assay [8] is Ribosomal protein S6 kinase alpha-2 (Homo sapiens) (UniProt Q15349). As to conditions: at 0.1 µM.
Ribosomal protein S6 kinase alpha-2 (Homo sapiens), sequence (Q15349 whole entry): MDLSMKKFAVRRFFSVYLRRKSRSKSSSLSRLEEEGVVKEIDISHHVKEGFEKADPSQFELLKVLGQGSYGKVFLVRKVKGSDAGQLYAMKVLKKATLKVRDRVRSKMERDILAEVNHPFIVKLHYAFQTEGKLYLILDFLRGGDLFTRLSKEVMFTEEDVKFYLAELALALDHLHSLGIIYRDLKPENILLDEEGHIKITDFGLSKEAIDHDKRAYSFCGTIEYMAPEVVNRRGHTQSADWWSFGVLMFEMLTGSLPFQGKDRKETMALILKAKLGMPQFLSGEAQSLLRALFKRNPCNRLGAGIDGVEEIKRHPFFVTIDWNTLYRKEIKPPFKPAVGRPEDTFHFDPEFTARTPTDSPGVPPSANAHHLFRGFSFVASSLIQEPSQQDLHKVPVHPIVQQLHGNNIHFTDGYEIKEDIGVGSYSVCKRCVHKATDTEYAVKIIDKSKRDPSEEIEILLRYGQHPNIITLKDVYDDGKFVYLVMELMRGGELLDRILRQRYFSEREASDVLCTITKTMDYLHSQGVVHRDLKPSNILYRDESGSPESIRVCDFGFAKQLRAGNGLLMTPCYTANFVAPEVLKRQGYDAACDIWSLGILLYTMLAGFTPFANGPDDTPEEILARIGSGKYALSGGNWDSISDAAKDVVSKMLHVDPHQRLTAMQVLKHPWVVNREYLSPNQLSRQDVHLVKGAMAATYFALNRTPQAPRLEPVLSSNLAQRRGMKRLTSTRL
Assay [9] has the same target. The conditions noted are these: at 1 µM.
In assay [10] the target is Ribosomal protein S6 kinase alpha-6 (Homo sapiens) (UniProt Q9UK32). As to conditions: at 0.1 µM.
Ribosomal protein S6 kinase alpha-6 (Homo sapiens), sequence (Q9UK32 whole entry): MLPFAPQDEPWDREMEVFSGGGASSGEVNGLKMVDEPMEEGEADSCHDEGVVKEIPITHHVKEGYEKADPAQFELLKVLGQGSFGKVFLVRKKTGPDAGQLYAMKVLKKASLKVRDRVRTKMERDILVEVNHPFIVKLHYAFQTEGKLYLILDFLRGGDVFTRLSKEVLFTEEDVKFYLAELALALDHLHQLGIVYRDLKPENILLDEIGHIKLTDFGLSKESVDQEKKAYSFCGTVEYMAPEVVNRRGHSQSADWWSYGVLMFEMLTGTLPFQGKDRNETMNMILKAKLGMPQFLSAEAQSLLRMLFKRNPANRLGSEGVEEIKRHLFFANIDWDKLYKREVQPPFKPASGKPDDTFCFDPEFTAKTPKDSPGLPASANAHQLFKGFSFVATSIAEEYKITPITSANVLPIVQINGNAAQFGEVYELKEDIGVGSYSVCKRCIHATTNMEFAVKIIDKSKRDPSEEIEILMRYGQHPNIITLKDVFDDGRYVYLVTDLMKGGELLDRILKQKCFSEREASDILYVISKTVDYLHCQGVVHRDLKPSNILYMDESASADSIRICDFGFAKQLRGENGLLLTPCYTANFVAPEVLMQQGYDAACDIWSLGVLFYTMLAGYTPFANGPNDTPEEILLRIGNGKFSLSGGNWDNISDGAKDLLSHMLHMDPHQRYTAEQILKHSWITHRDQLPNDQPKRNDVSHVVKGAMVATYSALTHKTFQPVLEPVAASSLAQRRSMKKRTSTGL
Assay [11] shares this target. The conditions noted are these: at 1 µM.
In assay [12] the target is T1, Serine/threonine-protein kinase Sgk1 (Homo sapiens) (UniProt O00141).
T1 sequence (whole entry): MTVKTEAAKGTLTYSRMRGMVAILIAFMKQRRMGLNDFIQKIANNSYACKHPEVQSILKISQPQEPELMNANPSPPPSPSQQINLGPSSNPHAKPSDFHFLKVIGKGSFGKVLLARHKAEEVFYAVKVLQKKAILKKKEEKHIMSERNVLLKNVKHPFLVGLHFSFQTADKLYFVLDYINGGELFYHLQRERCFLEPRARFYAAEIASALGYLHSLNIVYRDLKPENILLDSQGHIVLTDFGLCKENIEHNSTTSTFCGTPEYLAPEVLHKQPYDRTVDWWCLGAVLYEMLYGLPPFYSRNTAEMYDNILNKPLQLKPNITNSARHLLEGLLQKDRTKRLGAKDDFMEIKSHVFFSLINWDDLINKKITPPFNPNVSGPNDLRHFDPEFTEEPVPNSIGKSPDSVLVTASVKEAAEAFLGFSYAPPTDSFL
The conditions noted are these: at 0.1 µM.

The target of assay [13] is T1, Serine/threonine-protein kinase Sgk1 (Homo sapiens). As to conditions: at 1 µM.
The target of assay [14] is T2, Serine/threonine-protein kinase Sgk2 (Homo sapiens) (UniProt Q9HBY8).
T2 sequence (whole entry): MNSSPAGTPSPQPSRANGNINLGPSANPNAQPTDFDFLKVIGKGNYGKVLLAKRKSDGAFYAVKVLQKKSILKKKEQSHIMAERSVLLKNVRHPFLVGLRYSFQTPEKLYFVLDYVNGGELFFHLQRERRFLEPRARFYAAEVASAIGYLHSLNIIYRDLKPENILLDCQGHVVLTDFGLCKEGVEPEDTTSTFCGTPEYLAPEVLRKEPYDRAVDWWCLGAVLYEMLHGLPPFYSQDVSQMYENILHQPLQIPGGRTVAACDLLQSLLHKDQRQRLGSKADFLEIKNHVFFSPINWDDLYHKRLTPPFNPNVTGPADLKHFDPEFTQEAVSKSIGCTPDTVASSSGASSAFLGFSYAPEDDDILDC
The conditions noted are these: at 0.1 µM.

Assay [15] deals with T2, Serine/threonine-protein kinase Sgk2 (Homo sapiens). As to conditions: at 1 µM.
Assay [16] has as its target T3, Serine/threonine-protein kinase Sgk3 (Homo sapiens) (UniProt Q96BR1).
T3 sequence (whole entry): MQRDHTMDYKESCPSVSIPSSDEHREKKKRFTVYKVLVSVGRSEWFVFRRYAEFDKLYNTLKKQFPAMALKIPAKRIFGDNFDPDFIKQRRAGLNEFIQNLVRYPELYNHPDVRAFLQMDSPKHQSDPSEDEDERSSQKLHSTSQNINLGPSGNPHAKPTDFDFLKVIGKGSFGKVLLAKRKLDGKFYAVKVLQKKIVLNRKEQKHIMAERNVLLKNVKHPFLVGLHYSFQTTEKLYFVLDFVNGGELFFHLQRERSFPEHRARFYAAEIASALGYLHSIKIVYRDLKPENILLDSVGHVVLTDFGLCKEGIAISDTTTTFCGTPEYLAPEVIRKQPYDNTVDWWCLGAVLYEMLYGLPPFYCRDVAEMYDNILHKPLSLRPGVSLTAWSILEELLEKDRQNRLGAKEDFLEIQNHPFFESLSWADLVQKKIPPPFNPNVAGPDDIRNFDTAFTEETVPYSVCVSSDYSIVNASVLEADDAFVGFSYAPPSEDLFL
The conditions noted are these: at 0.1 µM.

Assay [17] deals with T3, Serine/threonine-protein kinase Sgk3 (Homo sapiens). The conditions noted are these: at 1 µM.
In assay [18] the target is 5'-AMP-activated protein kinase catalytic subunit alpha-1 (Homo sapiens) (UniProt Q13131). As to conditions: at 0.1 µM.
5'-AMP-activated protein kinase catalytic subunit alpha-1 (Homo sapiens), sequence (Q13131 whole entry, looked up): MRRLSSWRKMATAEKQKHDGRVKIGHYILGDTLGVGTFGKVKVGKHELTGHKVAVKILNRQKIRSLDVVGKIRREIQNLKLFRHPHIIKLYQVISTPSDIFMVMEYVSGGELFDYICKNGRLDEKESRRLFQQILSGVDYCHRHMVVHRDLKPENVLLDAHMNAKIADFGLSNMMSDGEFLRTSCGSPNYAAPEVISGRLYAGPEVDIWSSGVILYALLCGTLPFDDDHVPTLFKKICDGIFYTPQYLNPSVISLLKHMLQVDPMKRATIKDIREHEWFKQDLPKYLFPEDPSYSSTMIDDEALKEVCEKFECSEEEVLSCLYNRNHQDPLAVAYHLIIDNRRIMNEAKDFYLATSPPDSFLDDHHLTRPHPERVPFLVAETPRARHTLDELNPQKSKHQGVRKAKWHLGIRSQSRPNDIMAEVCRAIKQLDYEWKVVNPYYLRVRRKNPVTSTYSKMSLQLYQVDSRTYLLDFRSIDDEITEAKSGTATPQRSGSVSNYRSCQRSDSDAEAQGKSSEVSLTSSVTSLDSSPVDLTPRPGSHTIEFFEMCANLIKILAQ
Assay [19] shares this target. The conditions noted are these: at 1 µM.
Assay [20] deals with 5'-AMP-activated protein kinase catalytic subunit alpha-2 (Homo sapiens) (UniProt P54646). As to conditions: at 0.1 µM.
5'-AMP-activated protein kinase catalytic subunit alpha-2 (Homo sapiens), sequence (P54646 whole entry, looked up): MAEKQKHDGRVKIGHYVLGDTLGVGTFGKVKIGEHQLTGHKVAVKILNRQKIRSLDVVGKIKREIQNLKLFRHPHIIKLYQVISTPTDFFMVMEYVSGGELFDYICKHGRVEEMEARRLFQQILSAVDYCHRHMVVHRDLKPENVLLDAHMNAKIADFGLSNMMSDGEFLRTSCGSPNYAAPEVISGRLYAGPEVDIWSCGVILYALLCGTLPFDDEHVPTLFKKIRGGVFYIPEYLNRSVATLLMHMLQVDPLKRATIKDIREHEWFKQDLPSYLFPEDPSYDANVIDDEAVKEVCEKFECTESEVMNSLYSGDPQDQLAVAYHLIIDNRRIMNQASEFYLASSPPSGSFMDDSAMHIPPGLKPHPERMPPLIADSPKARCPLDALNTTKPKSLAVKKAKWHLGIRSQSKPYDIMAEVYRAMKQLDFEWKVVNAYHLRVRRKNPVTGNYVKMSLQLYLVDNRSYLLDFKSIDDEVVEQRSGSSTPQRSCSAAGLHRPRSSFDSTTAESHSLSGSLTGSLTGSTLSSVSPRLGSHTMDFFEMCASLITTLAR

Rho-associated protein kinase 1 (Homo sapiens), sequence (Q13464 2-1354 limits assumed): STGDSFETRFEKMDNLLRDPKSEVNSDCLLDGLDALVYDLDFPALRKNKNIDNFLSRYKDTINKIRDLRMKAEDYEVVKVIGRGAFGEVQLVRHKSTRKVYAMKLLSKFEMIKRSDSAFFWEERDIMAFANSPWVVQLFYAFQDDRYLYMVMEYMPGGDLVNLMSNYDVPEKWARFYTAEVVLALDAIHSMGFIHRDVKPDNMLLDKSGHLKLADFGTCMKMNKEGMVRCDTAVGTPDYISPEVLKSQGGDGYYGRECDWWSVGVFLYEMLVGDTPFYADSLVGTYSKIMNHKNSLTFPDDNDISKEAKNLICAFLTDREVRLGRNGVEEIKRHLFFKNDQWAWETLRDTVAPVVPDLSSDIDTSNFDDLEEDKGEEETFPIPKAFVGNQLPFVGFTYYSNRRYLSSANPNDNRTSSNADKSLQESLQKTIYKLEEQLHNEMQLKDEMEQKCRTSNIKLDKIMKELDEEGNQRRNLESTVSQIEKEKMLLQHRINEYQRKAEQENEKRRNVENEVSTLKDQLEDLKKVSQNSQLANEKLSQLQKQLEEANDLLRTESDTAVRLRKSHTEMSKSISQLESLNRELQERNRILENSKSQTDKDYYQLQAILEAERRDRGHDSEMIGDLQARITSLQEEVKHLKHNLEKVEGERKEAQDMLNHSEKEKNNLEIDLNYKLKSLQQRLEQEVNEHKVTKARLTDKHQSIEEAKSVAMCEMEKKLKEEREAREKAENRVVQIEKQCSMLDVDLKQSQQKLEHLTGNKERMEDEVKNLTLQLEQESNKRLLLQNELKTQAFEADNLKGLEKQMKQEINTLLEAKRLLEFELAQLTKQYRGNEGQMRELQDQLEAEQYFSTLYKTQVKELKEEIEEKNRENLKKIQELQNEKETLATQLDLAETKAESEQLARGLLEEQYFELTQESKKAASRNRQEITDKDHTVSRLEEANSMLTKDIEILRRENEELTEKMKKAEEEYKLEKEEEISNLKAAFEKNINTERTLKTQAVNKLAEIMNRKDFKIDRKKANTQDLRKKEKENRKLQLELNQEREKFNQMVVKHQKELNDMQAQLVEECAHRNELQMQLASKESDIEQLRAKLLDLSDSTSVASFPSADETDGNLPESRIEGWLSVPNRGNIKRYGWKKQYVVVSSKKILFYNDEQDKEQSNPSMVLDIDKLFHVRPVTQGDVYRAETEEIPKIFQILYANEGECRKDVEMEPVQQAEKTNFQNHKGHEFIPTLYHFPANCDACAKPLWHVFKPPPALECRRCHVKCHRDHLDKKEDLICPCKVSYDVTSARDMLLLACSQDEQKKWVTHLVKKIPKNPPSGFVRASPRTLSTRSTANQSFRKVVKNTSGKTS
Ribosomal protein S6 kinase alpha-1 (Homo sapiens), sequence (Q15418 whole entry): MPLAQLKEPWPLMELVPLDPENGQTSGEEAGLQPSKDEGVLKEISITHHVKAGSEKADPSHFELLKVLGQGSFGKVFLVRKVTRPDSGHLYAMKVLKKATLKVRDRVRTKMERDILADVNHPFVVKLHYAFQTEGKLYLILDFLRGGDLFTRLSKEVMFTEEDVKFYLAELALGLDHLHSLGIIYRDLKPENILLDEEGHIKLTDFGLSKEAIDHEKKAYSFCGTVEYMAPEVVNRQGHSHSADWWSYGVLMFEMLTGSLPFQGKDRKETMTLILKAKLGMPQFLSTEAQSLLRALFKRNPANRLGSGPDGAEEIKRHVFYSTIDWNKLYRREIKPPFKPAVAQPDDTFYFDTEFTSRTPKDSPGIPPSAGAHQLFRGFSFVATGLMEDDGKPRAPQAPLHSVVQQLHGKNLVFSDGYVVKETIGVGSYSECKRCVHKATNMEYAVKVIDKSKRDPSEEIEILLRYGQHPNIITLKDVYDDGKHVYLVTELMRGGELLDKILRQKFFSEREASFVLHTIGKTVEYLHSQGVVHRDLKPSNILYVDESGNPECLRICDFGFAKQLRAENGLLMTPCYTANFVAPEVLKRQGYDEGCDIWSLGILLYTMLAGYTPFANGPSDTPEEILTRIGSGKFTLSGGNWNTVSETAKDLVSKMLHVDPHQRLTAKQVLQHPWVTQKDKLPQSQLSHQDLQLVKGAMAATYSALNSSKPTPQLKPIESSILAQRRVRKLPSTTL

As a reminder, the inhibition is the drop in the measured response relative to a control, in per cent. With `Cc1cc(O)cc(C)c1/C=C/c1cncc(-c2nn[nH]n2)c1`, the inhibition turned out to be 1.86% in assay [1]; 2.66% in [2]; 2.33% in assay [3]; 2.97% in assay [4]; 1% in assay [5]; 1.94% in [6]. Also, the inhibition came to 1.24% in assay [7]; 3.53% in assay [8]; 3.85% in [9]; 2.1% in [10]; 0.92% in assay [11]; 3.17% in [12]. Also, the inhibition in [13] was 2.09%; in [14], -1.45%; in assay [15], 1.25%; in assay [16] it was 1.96%; in [17] it was 3.83%; in assay [18] it was 3.54%. Besides, the inhibition in assay [19] is 3.56%; in [20], 3.69%.
In the case of `CCn1c(-c2nonc2N)nc2cncc(C(=O)N3CC[C@H](N)C3)c21`, the inhibition in assay [2] is 74.9%; in [3], 83.5%; in assay [4] it was 44.6%; in [5] it was 75.8%; in [6], 31.3%; in assay [7] it was 69.9%. The inhibition in assay [8] is 18.3%; in assay [9] it was 65.9%; in assay [10], 6.13%; in assay [11] it was 25%; in [12], 7.33%; in assay [13], 29.4%. The inhibition in assay [14] is 6.54%; in [15], 44.6%; in assay [16] it was 19.6%; in assay [17] it was 68.1%; in assay [18], 4.01%; in [19], 6.61%. In addition, the inhibition in [20] is 4.72%.
On to `COc1ccccc1Nc1ncc(-c2ccccc2)o1`, for which the inhibition in [1] was 3.7%; in assay [2], 4.07%; in assay [3] it was 3.77%; in assay [4], 0.8%; in assay [5], 23.5%; in assay [6], -0.3%. The inhibition in assay [7] worked out at 0.19%; in assay [8] it was 3.05%; in [9], 4.52%; in [10], 0.08%; in assay [11], 0.95%; in assay [12], 2.95%. In addition, the inhibition stood at 4.31% in assay [13]; 5.64% in [14]; 0.66% in assay [15]; 4.99% in assay [16]; 3.37% in [17]; 1.74% in assay [18]. For the same compound, the inhibition in assay [19] was found to be 3.31%; in assay [20] it was 3.16%.
With `CS(=O)(=O)CCNCc1nc(-c2ccc3ncnc(Nc4ccc(F)c(Cl)c4)c3c2)cs1`, the inhibition in assay [1] is 2.92%; in assay [2], 2.45%; in assay [3], 5.8%; in assay [4], 1.4%; in assay [5] it was 3.63%; in assay [6], 1.07%. Moreover, the inhibition in assay [7] is 2.43%; in [8], -0.57%; in [9] it was 0.84%; in assay [10] it was 0.69%; in [11], 1.36%; in assay [12] it was 0.28%. In addition, the inhibition in assay [13] is 4.55%; in assay [14], 2.82%; in assay [15], -2.15%; in assay [16], 3.08%; in assay [17], 2.67%; in [18], 2.39%. In addition, the values for the inhibition in [19] and in [20] were 1.3% and -4.68%, respectively.
In the case of `NC(=O)c1cccc(Nc2nccc(Nc3cccc4[nH]ncc34)n2)c1`, the inhibition in assay [1] is 7.57%; in assay [2], 1.22%; in [3] it was 13.4%; in assay [4], -0.17%; in assay [5] it was 7.69%; in assay [6] it was -0.11%. For the same compound, the inhibition in assay [7] is 8.36%; in assay [8] it was -1.89%; in [9] it was 2.72%; in assay [10] it was 0.56%; in [11] it was 9.04%; in [12], -1.84%. Also, the inhibition in [13] was 1.71%; in assay [14], -4.35%; in assay [15], -0.81%; in [16], -4.06%; in assay [17], -1.36%; in assay [18], 3.35%. Besides, the figures for the inhibition in assay [19] and in assay [20] were 18.5% and 2.4%, respectively.
In the case of `CCCN1CCC(Oc2cc(Nc3nc(Nc4cccc(F)c4C(N)=O)c4cc[nH]c4n3)c(OC)cc2Cl)CC1`, the inhibition in [1] was 8.85%; in assay [2], 1.22%; in assay [3], 7.48%; in assay [4], 0.01%; in assay [5] it was 7.33%; in assay [6] it was 0.89%. The inhibition in assay [7] is 3.26%; in [8], -0.12%; in [9], 0.95%; in [10] it was 1.35%; in [11], 4.14%; in assay [12] it was 0.54%. In addition, the inhibition is 0.96% in assay [13]; 0.41% in [14]; 1.93% in [15]; -0.88% in assay [16]; -2.21% in assay [17]; 3.28% in [18]. In addition, the inhibition in assay [19] amounted to 8.12%; in [20], 1.83%.
In the case of `CC1=C(C(=O)Nc2ccc3[nH]ncc3c2)C(c2ccc(Cl)c(Cl)c2)CC(=O)N1` (centres undefined), the inhibition was 91.8% in assay [1]; 71.2% in assay [2]; 89.9% in assay [3]; 3.44% in assay [4]; 23.6% in assay [5]; 1.88% in assay [6]. Also, the inhibition was found to be 18.9% in assay [7]; 0.64% in assay [8]; 13.2% in assay [9]; 0.12% in [10]; 5.82% in [11]; 0.54% in assay [12]. The inhibition in assay [13] stood at 6.57%; in assay [14] it was 0.96%; in assay [15], 8.76%; in assay [16] it was 1.38%; in assay [17], 10.8%; in [18] it was 6.35%. The figures for the inhibition in assay [19] and in [20] were 34.8% and 1.12%, respectively.

For the origin of these results see ChEMBL document CHEMBL1961873, “Compounds: GSK PKIS; Assays: Nanosyn kinase panel” (2012).
